Rows were chosen to be rich in hits. Some 2.8% of all compounds tested hit in one or more screens of this group.
HIF-2a inh: inhibitors of HIF-2a | inhibition, % at 18.8 µM | 0.72% of 360,000 active | 786-0 RCC cells HIF-2a reporter, luciferase luminescence, overnight | AID 624352;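 active = inhibition of the luminescence signal of 40% or more relative to plate controls, in a single-dose primary screen at 18.75 µM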
CF NFkB inh: blocks PAF-induced NF-kB reporter in cystic fibrosis cells; KKLEB NF-kB-GFP reporter, GFP fluorescence overnight; inhibition, % at 5 µM; 0.86% of 360,000 active; AID 588850;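 active = at least 50% inhibition at 5 µM, scaled per plate between neutral and stimulator controls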;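 also: PAF is a Pseudomonas aeruginosa culture filtrate used as stimulus; plate controls were PAF-stimulated DMSO wells for no effect and unstimulated DMSO wells for full effect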
Peg3 promoter: Peg3 promoter activity inhibition; HeLa PEG-Prom luciferase reporter, luminescence, overnight; 1.7% of 360,000 active; inhibition, % at 20 µM;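 active = inhibition of at least 50% at 20 µM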
KKLEB cytotox: CF airway cell cytotoxicity counter-screen; KKLEB CF airway cells viability, ATPlite luminescence, overnight; hits give low values; cells stimulated with P. aeruginosa culture filtrate; 0.36% of 360,000 active; AID 602141; activity change (cytotoxicity), % at 5 µM;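 active = corrected activity change at or below -50% at 5 µM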
MITF TRPM1 inh: reduces MITF-dependent TRPM1 promoter luciferase signal | SK-MEL-5 TRPM1 promoter luciferase, 24 h | inhibition, % at 12.5 µM | 0.83% of 330,000 active | AID 488899;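 active = mean inhibition across replicates of 60% or more, whatever share of single replicates reaches that level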
Beta2AR agonist: activates human beta-2 adrenergic receptor causing internalization; P07550; Am2.2-beta2AR cells, FAP receptor internalization, flow cytometry; response, % (concentration not given with the values); 0.43% of 340,000 active;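 active = response above a set limit, near 3 SD of response in nonfluorescent compounds, cut at about 42% in these data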
Target sequence (P07550 whole entry, looked up): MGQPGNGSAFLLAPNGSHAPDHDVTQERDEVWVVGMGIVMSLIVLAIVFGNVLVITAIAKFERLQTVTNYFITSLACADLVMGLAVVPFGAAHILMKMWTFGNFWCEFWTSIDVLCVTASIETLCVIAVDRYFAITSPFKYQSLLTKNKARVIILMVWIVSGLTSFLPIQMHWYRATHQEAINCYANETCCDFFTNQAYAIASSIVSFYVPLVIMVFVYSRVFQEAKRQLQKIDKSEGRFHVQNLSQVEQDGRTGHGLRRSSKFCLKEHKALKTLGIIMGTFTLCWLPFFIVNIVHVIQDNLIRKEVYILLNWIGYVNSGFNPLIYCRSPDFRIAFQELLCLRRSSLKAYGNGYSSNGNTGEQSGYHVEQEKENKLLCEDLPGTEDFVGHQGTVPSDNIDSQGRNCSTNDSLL
* marks the source's active call; other numbers are inactive results; x = no result given.

SMILES	HIF-2a inh	CF NFkB inh	Peg3 promoter	KKLEB cytotox	MITF TRPM1 inh	Beta2AR agonist
COc1ccc(-n2ncc(N(C)n3cccc3)c(Cl)c2=O)cc1	-143	4	-201	-7	-52	-5
CC(C)Oc1ccc(C(=O)/C=C2/C(=O)Nc3ccccc32)cc1	-7	15	5	-16	-1	13
COc1cccc(-c2nnc(SC(C(=O)c3c[nH]c4ccccc34)c3ccccc3)n2C)c1 (stereo unspecified)	24	10	53*	-13	8	-2
O=[N+]([O-])c1cccc(NC(=S)NCc2ccncc2)c1	13	8	12	5	-1	-6
CCOC(=O)c1c(C)n(-c2ccc(C)cc2)c2ccc(OCC(O)CNCCCO)cc12 (stereo unspecified)	17	12	105*	-15	70*	18
O=[N+]([O-])c1cccc(S(=O)(=O)Nc2nc3ccccc3nc2Nc2cccc(S(=O)(=O)N3CCCCC3)c2)c1	56*	61*	50	-55*	34	10
COc1ccc(C=O)cc1Cn1c(C)cc(C)c(C#N)c1=O	16	9	51*	-3	10	-5
COc1cccc(CN(C)C(=O)CC[C@H]2O[C@@H](n3ccc(=O)[nH]c3=O)[C@H](O)[C@@H]2O)c1	18	-4	16	9	x	x
COc1ccccc1NC(=S)NC1CCCCC1	14	8	-16	-4	9	-1
CCOc1cc(C=O)c(Br)cc1OC1CCCC1	9	-6	21	-3	0	44*
CN(C(=O)c1cccc(NC(=O)Cc2cccc(NC(=O)C3CCN(C(=O)C4CCCCC4)CC3)c2)c1)C1CC1	-3	14	-7	4	3	-4
O=C(Nc1ccccc1N1CCN(C(=O)c2ccc(Cl)cc2)CC1)c1ccc([N+](=O)[O-])o1	9	4	27	-15	87*	7
Cc1cn(-c2cc(C(=O)Nc3ccc(C)c(NC(=O)N4CCNC4=O)c3)cc(C(F)(F)F)c2)cn1	9	32	8	-9	1	-5
Cn1cnc([N+](=O)[O-])c1Sc1nc(N)nc2c1ncn2C1CC(O)C(CO)O1 (stereo unspecified)	23	2	50*	9	44	1
CC(C)(C)NC(=S)N1CCC2CC1c1c(Cl)cccc12 (stereo unspecified)	4	5	4	-25	x	x
O=S(=O)(Nc1ccc(C(O)(C(F)(F)F)C(F)(F)F)cc1)c1ccc(Cl)c2nonc12	15	45	98*	-27	x	x
O=C(CCCN1C(=O)/C(=C/c2ccccc2Cl)SC1=S)NNC(=O)c1ccncc1	82*	-9	21	22	10	3
O=c1c(Cl)c(Cl)cnn1Cc1ccc(F)cc1	14	35	74*	-5	81*	24
N#CCC1(O)C(=O)N(Cc2ccccc2)c2ccccc21 (stereo unspecified)	9	x	x	x	x	x
COc1ccc([C@@H]2C[C@H]3[C@@H](CN2S(=O)(=O)c2ccccc2)C(=O)C[C@@H](c2ccccc2F)N3S(=O)(=O)c2ccc(C)cc2)cc1	17	24	9	15	x	x
O=C(CCl)N1c2ccccc2Sc2c1ccc1ccccc21	-41	4	58*	-16	30	11
Cc1ccccc1[C@@]1(C)ON(c2ccccc2C(F)(F)F)C1=O	29	49	79*	5	26	19
NCc1ccc(S(N)(=O)=O)cc1	2	4	8	-51*	6	8
CC(=NNC(=S)N1CCC1)c1ccccn1	2	36	50	-14	69*	-2
CN(C)CCNC(=O)c1cccc2[nH]c(-c3ccncc3)nc12	38	-50	41	20	15	-34
SMILES	HIF-2a inh	CF NFkB inh	Peg3 promoter	KKLEB cytotox	MITF TRPM1 inh	Beta2AR agonist
CCOCCCNC(=O)/C(C#N)=C/c1ccc([N+](=O)[O-])o1	34	-6	101*	9	61*	5
Cc1ccc(NC(=O)C2(C)CCN2C(=O)C2CCCCC2)cc1C (stereo unspecified)	5	17	-7	1	x	x
COc1ccccc1/C=N\NC(=O)c1c(C)nc2ccc(Cl)cn12	16	-2	15	4	-4	6
CCOC(=O)C1=C(C)N(c2ccc(C)cc2)C(=O)/C1=C\c1cccs1	-9	3	-7	15	-20	0
CC(=O)Nc1ccc(S(=O)(=O)N2c3ccc(F)cc3CCC2C)cc1 (stereo unspecified)	26	4	31	-5	5	15
COc1cc(NS(=O)(=O)c2ccc(N/C=C(\C#N)c3nc4cc(Cl)ccc4o3)cc2)nc(OC)n1	6	-64	-17	-17	77*	-8
Cc1[nH]c2c(ccc3ccccc32)c1C1C(CCN)C1(C)C (stereo unspecified)	1	5	100*	-25	71*	7
COC(=O)Cn1c(=O)c(C(=O)CCl)c(N)n(Cc2ccccc2)c1=O	30	28	81*	5	51	10
COc1ccc(OC)c(NC(=O)Nc2nc(C(N)c3ccccc3Cl)cs2)c1 (stereo unspecified)	-19	-4	4	-6	x	x
CCN1CCN(C(c2cccnc2)c2c(NC(=O)c3ccco3)sc(C)c2C)CC1 (stereo unspecified)	-81	-14	55*	-3	22	-1
NNc1ccc([N+](=O)[O-])c2[nH][nH]c(=O)c12	16	7	8	-15	x	x
COc1ccc(-n2cc(-c3ccccc3)[n+]3c2CCCCC3)cc1	8	-18	3	8	43	3
CCOc1ccccc1C(=O)N[C@H](C(=O)OCc1csc(CC(=O)Nc2ccc(C)cc2)n1)C(C)C	3	11	29	-1	11	-3
Cc1ccc2c(c1C)-c1c(ccc(C)c1C)C(=O)C2=O	66*	86*	95*	-53*	108*	14
Cc1cc(C)n(CCNC(=O)[C@H]2O[C@@H](n3cnc4c(N)ncnc43)[C@H](O)[C@@H]2O)n1	6	6	1	3	x	x
COc1cc2c(cc1OCc1ccccc1)/C(=C/C(=O)OCc1ccccc1)OC2	-5	x	x	x	x	x
CCOC(=O)C1=C(C)N(c2ccccc2)C(=O)/C1=C\c1cccs1	-10	-6	-3	-13	2	91*
Nc1ccc2nc(-c3ccc(N)c(Cl)c3)[nH]c2c1	-137	-27	-254	0	-29	24
CCOC(=O)c1c(NC(=O)CNC2CCCCC2)sc(C)c1C	22	23	90*	-8	8	-24
COc1ccc(-c2n(CC(=O)OC3CC(C)CCC3C(C)C)c3ccccc3[n+]2C)cc1 (stereo unspecified)	5	60*	77*	-54*	91*	9
